Assay [1] can be described thus: CCTE_Harrill_HTTr_CellCount_MCF7: CCTE's Cell Proliferation Assessment for the High-Throughput Transcriptomics (HTTr) Platform, Harrill Lab (AID 2284012; active means hit-call score of the fitted dose curve at least 0.9, where 1 is the maximum;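 further: cells exposed to compound for six hours; intended direction is loss of nuclei count meaning fewer cells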). The method, boiled down: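 Cell count served as viability reporter: loss of Hoechst-stained nuclei, counted by high content imaging, marks decreased growth or survival. Exposure was 6 h in MCF-7 cells across eight concentrations, with DMSO as baseline.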

The nature of assay [2]: CCTE_Shafer_MEA_acute_burst_number: CCTE's Neural Acute Assay for Single-Electrode Bursts, Shafer Lab (AID 2284013). In a few lines: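 Burst totals were derived with adaptive spike detection (8x rms threshold) on filtered signals from rat cortical cultures; change relative to pre-treatment baseline after 40-min compound exposure (0.03-40 uM) was fitted in the negative direction against DMSO.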

Assay [3] is described as follows: CCTE_Shafer_MEA_acute_burst_duration_mean: CCTE's Neural Acute Assay for Mean Burst Duration, Shafer Lab (AID 2284014).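 Further: hits are decreases in mean burst duration relative to DMSO controls.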 In a few lines: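 Acute exposure of mature rat cortical networks (DIV 13 or 15) grown on microelectrode arrays to 0.03-40 uM compound. Mean burst duration compared with the 40-min pre-dose baseline over a 40-min post-dose recording at 37 C.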
Assay [4] is described as follows: CCTE_Shafer_MEA_acute_per_burst_spike_number_mean: CCTE's Neural Acute Assay for Average Number of Spikes Per Burst, Shafer Lab (AID 2284015).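 Further: hits are decreases in mean spikes per burst versus baseline.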 The method, boiled down: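 Primary rat cortical neurons on 48-well MEA plates, treated on DIV 13 or 15 at 0.03-40 uM. Spontaneous activity recorded 40 min before and 40 min after compound at 37 C; percent change in mean spikes per single-electrode burst per well, fitted in the loss direction versus DMSO.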

A short description of assay [5]: CCTE_Shafer_MEA_acute_interburst_interval_mean: CCTE's Neural Acute Assay for Mean Interburst Interval, Shafer Lab (AID 2284016).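 Further: percent change of mean interburst interval versus each well's own pre-dose baseline; curves fitted for decrease in interburst interval relative to DMSO.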 The method, boiled down:
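Primary rat cortical neurons on 16-electrode MEA wells were recorded 40 min at baseline on DIV 13 or 15, then 40 min after compound (0.03-40 uM), at 37 C. Value is percent change in mean interburst interval per well, DMSO as negative control.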

The nature of assay [6]: CCTE_Shafer_MEA_acute_burst_percentage_mean: CCTE's Neural Acute Assay for Percentage of Spikes in a Burst, Shafer Lab (AID 2284017).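 On AC50: curve fitted for loss of signal so potency reflects decreased burst percentage.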 The method, boiled down:
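Primary rat cortical neurons on 16-electrode MEA wells; 40 min baseline recorded at DIV 13 or 15, then 40 min after compound (0.03-40 uM) at 37 C. Well-mean fraction of spikes in single-electrode bursts; percent change from baseline, DMSO as negative control.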

Assay [7] in a line: CCTE_Shafer_MEA_acute_burst_percentage_std: CCTE's Neural Acute Assay for Standard Deviation of Burst Percentage, Shafer Lab (AID 2284018).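 Further: fitted in the negative direction so actives lower burst percentage SD.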 The method, boiled down:
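Primary rat cortical neurons on 16-electrode MEA wells were recorded 40 min at baseline (DIV 13 or 15), then 40 min after compound (0.03-40 uM), at 37 C. Well value is SD across electrodes of spikes-in-bursts/total spikes; endpoint is percent change, DMSO-referenced.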

Assay [8] is described as follows: CCTE_Shafer_MEA_acute_per_network_burst_spike_number_mean: CCTE's Neural Acute Assay for Average Number of Spikes in a Network Burst, Shafer Lab (AID 2284019).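 On AC50: curve fitted for loss of signal so actives reduce spikes per network burst.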 The method, boiled down:
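Acute exposure of rat primary cortical networks (DIV 13/15) on MEAs; adaptive spike detection at 8x rms noise, 37 C. Percent change in spikes per network burst after 40 min with compound (0.03-40 uM), negative direction vs DMSO.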

Assay [9] is described as follows: CCTE_Shafer_MEA_acute_per_network_burst_spike_number_std: CCTE's Neural Acute Assay for Standard Deviation of Number of Spikes in a Network Burst, Shafer Lab (AID 2284020).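 Further: fitted for decrease in spike-number SD versus DMSO so actives lower it.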 The method, boiled down: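 Acute MEA exposure, rat cortical neurons, 0.03-40 uM. Per-well % change versus own baseline; DMSO as negative control.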
Assay [10] can be described thus: CCTE_Shafer_MEA_acute_per_network_burst_electrodes_number_mean: CCTE's Neural Acute Assay for Mean Number of Electrodes in a Network Burst, Shafer Lab (AID 2284021).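 Further: curves fitted for decreases only so hits reduce electrodes per burst.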 The method, boiled down: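 Rat primary cortical neurons on 48-well MEAs, DIV 13 or 15, were treated at 0.03-40 uM. Spikes were detected at 8x rms noise and recorded at 37 C. The mean electrodes per network burst in a 40 min exposure recording was expressed as percent change from a 40 min baseline.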

Assay [11] is described as follows: CCTE_Shafer_MEA_acute_network_burst_percentage: CCTE's Neural Acute Assay for Percentage of Network Bursts, Shafer Lab (AID 2284022).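 Further: curves fitted for loss so actives lower network burst percentage.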 In a few lines:
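Rat primary cortical neuron networks on 48-well MEA plates, DIV 13 or 15, treated acutely with compound (0.03-40 uM, at least three wells). Percent of spikes within network bursts compared between 40-min recordings before and during exposure at 37 C, expressed as percent change.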

Assay [12] is described as follows: CCTE_Shafer_MEA_acute_cross_correlation_area: CCTE's Neural Acute Assay for Area of Cross Correlation, Shafer Lab (AID 2284024).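 Further: curves fitted for loss of cross-correlation area so actives lower synchrony.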 In a few lines:
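Rat primary cortical neurons on 48-well MEA, DIV 13 or 15; compounds 0.03-40 uM. Baseline and post-exposure 40 min recordings at 37 C; percent change in area under pooled inter-electrode cross-correlation near zero lag, relative to DMSO.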

Assay [13] can be described thus: CCTE_Shafer_MEA_acute_cross_correlation_HWHM: CCTE's Neural Acute Assay for Cross Correlation at Half Width at Half Maximum, Shafer Lab (AID 2284026).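 Further: hits are a decrease in cross-correlogram half width relative to DMSO.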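 On outcome: spontaneous network firing of rat primary cortical neurons on multiwell microelectrode arrays.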 In a few lines: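 Rat primary cortical neurons on 48-well MEA plates; 40-min baseline and 40-min post-exposure recordings at 37 C on DIV 13 or 15, compounds 0.03-40 uM. Spikes detected at 8x rms noise; percent change in cross-correlogram HWHM per well vs baseline.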

Assay [14] in a line: CCTE_Shafer_MEA_dev_firing_rate_mean: CCTE's Neural Network Formation Assay for Mean Firing Rate, Shafer Lab (AID 2284031).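 On AC50: curve fitted for loss of firing so AC50 reflects decreased mean firing rate.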 In a few lines: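 Steps: seed rat cortical cells (1.5 x 10^5/well) with laminin on PEI-coated MEA; dose day 0; record DIV 5/7/9/12, full media and compound exchange after DIV 5 and 9 recordings; compute well-mean firing rate AUC.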
The nature of assay [15]: CCTE_Shafer_MEA_dev_per_burst_spike_percent: CCTE's Neural Network Formation Assay for Percent of Spikes in a Burst, Shafer Lab (AID 2284032).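 On AC50: fitted as a decrease in burst spike percentage below DMSO baseline.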 The method, boiled down:
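Value is trapezoidal AUC over recordings on days 5, 7, 9 and 12 of the well-mean fraction of spikes falling in single-electrode bursts; rat cortical cultures exposed continuously from plating, treatment renewed DIV 5 and 9, fitted downward against DMSO.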

Where “and” joins values, the source holds several entries; their conditions need not be identical. Identical values can stand only once. Inconclusive results are not listed. Calls of active or inactive are those of the source. How the source made its calls, unless noted: active means hit-call score of the fitted dose curve at least 0.9, where 1 is the maximum; inactive means score below 0.9.

As a reminder, the AC50 is the midpoint of the concentration-response curve, whichever way the signal moves. Regarding `OC(c1ccc(Cl)cc1)(c1cncnc1)c1ccccc1Cl` (centres undefined), the result in assay [1] and in assay [7] was inactive. For the same compound, the AC50 in assay [2] was 0.882 µM (active); in assay [3] it was 5 µM (active); in assay [4] it was 5 µM (active); in assay [5], 3.27 µM (active); in assay [6] it was 2.9 µM (active); in assay [8] it was 1.62 µM (active). Also, the AC50 was 2.84 µM (active) in [9]; 2.52 µM (active) in [10]; 6.61 µM (active) in [11]; 0.761 µM (active) in [12]; 4.34 µM (active) in [13].

In the case of `COP(=S)(OC)Oc1nc(Cl)c(Cl)cc1Cl`, the outcome in [1], in assay [2], in assay [3], in assay [5], in assay [7] and in assay [8] was inactive. In addition, the compound was called inactive in assay [10], in assay [11], in assay [12], in assay [13], in [14] and in [15]. Also, the AC50 was 0.102 µM (active) in assay [6] and 0.358 µM (active) in assay [9].

For the compound `CC(C)Oc1cc(-n2nc(C(C)(C)C)oc2=O)c(Cl)cc1Cl`, the call in assay [1], in assay [2], in [3], in assay [4], in [6] and in [7] was inactive. Further, the compound was classed as inactive in [8], in assay [9], in assay [10], in assay [11], in assay [12] and in assay [13]. The AC50 in assay [5] is 4.16 µM (active).

With `CCCN(CCC)c1c([N+](=O)[O-])cc(S(N)(=O)=O)cc1[N+](=O)[O-]`, the outcome in assay [1], in assay [3], in assay [4], in assay [7], in [8] and in assay [9] was inactive. The compound was called inactive in assay [10], in assay [11] and in [12]. Further, the AC50 was 4.69 µM (active) in assay [2], 5 µM (active) in assay [5], 5 µM (active) in assay [6] and 10.5 µM (active) in assay [13].

With `CCCCNC(=O)OCC#CI`, the compound was classed as inactive in assay [1], in assay [2], in assay [3], in assay [4], in assay [7] and in [8]. Besides, in [12], the result was inactive. The AC50 is 31.4 µM (active) in assay [5]; 20 µM (active) in assay [6]; 6.46 µM (active) in assay [9]; 20 µM (active) in [10]; 37.1 µM (active) in assay [11]; 31.7 µM (active) in assay [13]. Further, the AC50 in assay [14] is 3.81 µM (active) and 2.25 µM (active); in assay [15], 3.25 µM (active) and 1.37 µM (active).

In the case of `CS/C(C)=N/OC(=O)N(C)SN(C)C(=O)O/N=C(\C)SC`, the call in assay [1], in assay [2], in assay [3], in [4], in [7] and in assay [11] was inactive. Besides, the compound was called inactive in assay [12] and in assay [13]. For the same compound, the AC50 in assay [5] was 29.7 µM (active); in [6], 25.5 µM (active); in [8] it was 20 µM (active); in assay [9], 25.3 µM (active); in assay [10] it was 20 µM (active).

Take `N#Cc1cc(Br)c(O)c(Br)c1`: the compound was called inactive in assay [1].

Consider `C#CCOS(=O)OC1CCCCC1Oc1ccc(C(C)(C)C)cc1` (centres undefined), for which the result in assay [1], in assay [2], in [3], in assay [5], in assay [8] and in assay [9] was inactive. Moreover, the compound was classed as inactive in assay [10], in assay [11] and in [12]. Also, the AC50 is 33.6 µM (active) in assay [4], 32 µM (active) in assay [6], 34.6 µM (active) in [7] and 20 µM (active) in assay [13].

Consider `CC1COC(Cn2cncn2)(c2ccc(Oc3ccc(Cl)cc3)cc2Cl)O1` (centres undefined), for which the compound was called inactive in [1], in assay [3], in [4], in assay [5], in assay [8] and in assay [10]. Further, the result in assay [11] and in assay [12] was inactive. Further, the concentration at half-maximal activity (AC50) in assay [2] was 5.26 µM (active); in assay [6] it was 4.77 µM (active); in [7], 36.6 µM (active); in assay [9] it was 3.5 µM (active); in [13] it was 4.15 µM (active).

On to `CNC(=S)S`, for which the outcome in assay [1] was inactive.

For the origin of these results see PubChem BioAssay (EPA / NIEHS).
